Measured values from paper PMC7862700, “An all-to-all approach to the identification of sequence-specific readers for epigenetic DNA modifications on cytosine”.

Experiments:
Assay in all cases: DAPPL (digital affinity profiling via proximity ligation, sequencing); 10 mM Tris-HCl pH 7.5, 50 mM NaCl, 1 mM DTT, 4% glycerol, room temperature, 30 min; GST-TFs on glutathione beads, 16-mer random dsDNA library, 0.1% formaldehyde crosslink after washing; high values mean tight binding
Conditions in all cases: protein: recombinant; tags: N-terminal GST; dsDNA, one strand shown
[1] = biological target: T1, ELK1 (Homo sapiens, UniProt P19419 1-428)
T1 sequence: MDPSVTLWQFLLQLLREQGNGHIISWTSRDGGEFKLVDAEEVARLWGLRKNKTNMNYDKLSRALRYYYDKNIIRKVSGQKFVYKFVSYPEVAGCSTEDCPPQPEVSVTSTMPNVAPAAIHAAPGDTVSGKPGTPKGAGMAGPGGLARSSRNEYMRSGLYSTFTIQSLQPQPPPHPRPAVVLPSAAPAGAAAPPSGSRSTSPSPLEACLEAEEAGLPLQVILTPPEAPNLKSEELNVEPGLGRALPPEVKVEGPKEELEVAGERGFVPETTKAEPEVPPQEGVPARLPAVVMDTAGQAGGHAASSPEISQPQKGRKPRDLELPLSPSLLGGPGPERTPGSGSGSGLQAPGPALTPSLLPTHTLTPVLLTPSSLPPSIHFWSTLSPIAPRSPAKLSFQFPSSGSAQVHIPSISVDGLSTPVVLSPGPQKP
Summary of the method: (§1)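 A tag-only sample was pooled with DNA-barcoded human transcription factors that had been expressed in yeast as GST fusions and captured on glutathione beads. The pools were incubated for 30 min at room temperature with 200 nmole of a random double-stranded 16-mer DNA library in Tris/NaCl/DTT/glycerol buffer, then washed, crosslinked with 0.1% formaldehyde, proximity-ligated (BsaI/T4 ligase, 1 h, 37 °C), PCR-amplified and sequenced on an Illumina NextSeq500. Binding signal is each hexamer's read frequency for a factor divided by its frequency for the tag-only sample.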

[2] = biological target: T2, GABPA (Homo sapiens, UniProt Q06546 1-454)
T2 sequence: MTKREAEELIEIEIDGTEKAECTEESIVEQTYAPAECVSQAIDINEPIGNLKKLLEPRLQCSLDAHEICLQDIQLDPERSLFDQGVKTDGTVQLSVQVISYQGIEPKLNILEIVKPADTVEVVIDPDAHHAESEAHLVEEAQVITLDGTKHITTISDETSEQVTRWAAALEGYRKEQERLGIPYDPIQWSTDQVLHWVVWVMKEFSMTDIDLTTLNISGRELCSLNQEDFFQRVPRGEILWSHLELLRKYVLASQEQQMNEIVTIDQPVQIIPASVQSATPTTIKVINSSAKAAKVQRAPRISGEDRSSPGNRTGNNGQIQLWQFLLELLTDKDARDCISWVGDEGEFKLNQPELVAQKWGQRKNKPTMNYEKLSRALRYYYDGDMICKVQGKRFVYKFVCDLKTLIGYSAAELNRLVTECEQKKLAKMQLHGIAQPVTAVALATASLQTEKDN
Summary of the method: as §1

[3] = biological target: T3, ERG (Homo sapiens, UniProt P11308 1-479)
T3 sequence: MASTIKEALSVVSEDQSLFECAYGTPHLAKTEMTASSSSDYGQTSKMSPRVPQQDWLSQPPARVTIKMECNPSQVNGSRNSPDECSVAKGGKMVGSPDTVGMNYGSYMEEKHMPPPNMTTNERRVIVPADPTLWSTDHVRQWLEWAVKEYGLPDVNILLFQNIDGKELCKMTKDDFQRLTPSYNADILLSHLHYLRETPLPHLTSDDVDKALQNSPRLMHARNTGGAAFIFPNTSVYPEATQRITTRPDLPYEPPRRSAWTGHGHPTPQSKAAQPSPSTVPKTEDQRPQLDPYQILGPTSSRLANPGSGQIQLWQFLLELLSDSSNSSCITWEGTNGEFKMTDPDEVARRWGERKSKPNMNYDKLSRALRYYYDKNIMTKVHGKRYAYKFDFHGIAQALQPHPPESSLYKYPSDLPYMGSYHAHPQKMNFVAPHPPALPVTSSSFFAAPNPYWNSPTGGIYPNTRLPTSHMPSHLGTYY
Summary of the method: as §1

[4] = biological target: ELF1 (Homo sapiens, UniProt P32519 1-619)
Summary of the method: as §1

[5] = biological target: SPIB (Homo sapiens, UniProt Q01892 1-262)
Summary of the method: as §1

[6] = biological target: T4, FEV (Homo sapiens, UniProt Q99581 1-238)
T4 sequence: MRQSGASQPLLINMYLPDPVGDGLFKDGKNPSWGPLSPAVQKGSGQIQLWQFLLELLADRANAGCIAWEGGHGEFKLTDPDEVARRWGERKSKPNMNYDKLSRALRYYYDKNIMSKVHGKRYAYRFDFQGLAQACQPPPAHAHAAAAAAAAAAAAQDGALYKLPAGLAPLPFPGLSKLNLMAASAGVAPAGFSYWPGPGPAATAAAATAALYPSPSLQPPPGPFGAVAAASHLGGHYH
Summary of the method: as §1

[7] = biological target: ETV5 (Homo sapiens, UniProt P41161 1-510)
Summary of the method: as §1

[8] = biological target: ELF4 (Homo sapiens, UniProt Q99607 1-663)
Summary of the method: as §1

[9] = biological target: T5, ETV2 (Homo sapiens, UniProt O00321 1-342)
T5 sequence: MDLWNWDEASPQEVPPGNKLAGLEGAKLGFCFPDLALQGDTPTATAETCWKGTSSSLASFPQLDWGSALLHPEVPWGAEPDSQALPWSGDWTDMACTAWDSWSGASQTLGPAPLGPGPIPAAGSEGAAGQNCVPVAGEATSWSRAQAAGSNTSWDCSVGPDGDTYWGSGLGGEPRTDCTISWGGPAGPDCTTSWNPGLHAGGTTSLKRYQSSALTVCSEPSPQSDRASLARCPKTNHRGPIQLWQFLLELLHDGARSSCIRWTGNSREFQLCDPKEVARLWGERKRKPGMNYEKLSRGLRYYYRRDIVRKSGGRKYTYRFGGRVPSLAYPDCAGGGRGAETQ
Summary of the method: as §1

[10] = biological target: T6, ELF3 (Homo sapiens, UniProt P78545 1-371)
T6 sequence: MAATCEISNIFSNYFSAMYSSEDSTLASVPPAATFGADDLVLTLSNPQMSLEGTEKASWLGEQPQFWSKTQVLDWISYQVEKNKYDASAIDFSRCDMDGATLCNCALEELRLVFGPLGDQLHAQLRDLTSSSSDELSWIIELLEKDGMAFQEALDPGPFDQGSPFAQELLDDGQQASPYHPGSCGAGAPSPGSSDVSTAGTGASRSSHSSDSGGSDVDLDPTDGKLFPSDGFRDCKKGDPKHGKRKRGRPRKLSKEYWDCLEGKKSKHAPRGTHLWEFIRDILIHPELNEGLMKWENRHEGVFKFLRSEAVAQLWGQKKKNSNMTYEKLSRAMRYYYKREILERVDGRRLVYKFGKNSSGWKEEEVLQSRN
Summary of the method: as §1

[11] = biological target: T7, ERF (Homo sapiens, UniProt P50548 1-548)
T7 sequence: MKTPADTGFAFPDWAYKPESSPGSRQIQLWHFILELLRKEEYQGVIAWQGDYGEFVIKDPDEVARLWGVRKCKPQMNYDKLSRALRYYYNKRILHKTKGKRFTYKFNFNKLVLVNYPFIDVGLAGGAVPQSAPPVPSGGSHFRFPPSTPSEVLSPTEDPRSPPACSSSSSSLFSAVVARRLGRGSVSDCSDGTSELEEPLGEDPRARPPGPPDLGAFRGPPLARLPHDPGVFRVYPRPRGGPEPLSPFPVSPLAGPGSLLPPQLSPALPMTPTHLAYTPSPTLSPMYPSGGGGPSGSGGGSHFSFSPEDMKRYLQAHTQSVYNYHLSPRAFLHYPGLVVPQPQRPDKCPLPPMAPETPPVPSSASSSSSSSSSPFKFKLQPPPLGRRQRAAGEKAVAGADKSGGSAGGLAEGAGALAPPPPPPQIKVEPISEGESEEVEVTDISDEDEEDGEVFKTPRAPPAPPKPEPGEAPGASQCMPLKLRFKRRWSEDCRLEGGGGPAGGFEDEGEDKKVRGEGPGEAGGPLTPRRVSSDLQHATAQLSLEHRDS
Summary of the method: as §1

[12] = biological target: T8, ETV3L (Homo sapiens, UniProt Q6ZN32 1-361)
T8 sequence: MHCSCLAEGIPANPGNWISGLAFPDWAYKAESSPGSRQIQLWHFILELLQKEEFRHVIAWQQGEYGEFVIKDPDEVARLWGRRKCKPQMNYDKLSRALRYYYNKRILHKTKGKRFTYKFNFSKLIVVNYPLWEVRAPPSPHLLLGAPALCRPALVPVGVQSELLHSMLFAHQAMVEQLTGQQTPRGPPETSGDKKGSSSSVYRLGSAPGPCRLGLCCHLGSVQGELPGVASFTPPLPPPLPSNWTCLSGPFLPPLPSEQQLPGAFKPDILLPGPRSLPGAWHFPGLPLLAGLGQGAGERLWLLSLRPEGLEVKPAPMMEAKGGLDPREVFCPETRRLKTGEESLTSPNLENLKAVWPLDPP
Summary of the method: as §1

[13] = biological target: T9, ETS2 (Homo sapiens, UniProt P15036 1-469)
T9 sequence: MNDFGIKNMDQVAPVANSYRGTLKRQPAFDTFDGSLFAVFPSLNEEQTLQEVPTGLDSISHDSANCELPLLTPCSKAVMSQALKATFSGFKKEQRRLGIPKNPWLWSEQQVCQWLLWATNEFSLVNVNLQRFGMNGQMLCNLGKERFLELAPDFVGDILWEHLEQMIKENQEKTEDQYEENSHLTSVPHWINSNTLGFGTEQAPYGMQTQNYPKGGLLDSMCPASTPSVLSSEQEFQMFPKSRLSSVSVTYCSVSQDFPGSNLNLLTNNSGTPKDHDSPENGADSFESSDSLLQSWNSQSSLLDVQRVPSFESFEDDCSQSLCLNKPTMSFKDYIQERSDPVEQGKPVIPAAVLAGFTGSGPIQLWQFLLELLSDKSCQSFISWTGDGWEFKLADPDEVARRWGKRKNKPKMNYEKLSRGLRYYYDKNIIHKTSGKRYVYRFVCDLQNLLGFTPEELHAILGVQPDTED
Summary of the method: as §1

[14] = biological target: T10, SPDEF (Homo sapiens, UniProt O95238 1-335)
T10 sequence: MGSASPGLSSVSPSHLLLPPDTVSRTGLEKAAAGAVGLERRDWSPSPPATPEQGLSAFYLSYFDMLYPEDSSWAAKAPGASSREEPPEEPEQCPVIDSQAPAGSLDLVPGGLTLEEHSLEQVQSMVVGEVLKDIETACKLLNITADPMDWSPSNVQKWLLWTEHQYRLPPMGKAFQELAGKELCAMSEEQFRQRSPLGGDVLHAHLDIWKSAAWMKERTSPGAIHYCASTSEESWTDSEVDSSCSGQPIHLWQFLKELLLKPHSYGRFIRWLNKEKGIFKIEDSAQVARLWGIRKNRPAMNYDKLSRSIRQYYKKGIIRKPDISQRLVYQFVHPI
Summary of the method: as §1

[15] = biological target: T11, ETV7 (Homo sapiens, UniProt Q9Y603 1-341)
T11 sequence: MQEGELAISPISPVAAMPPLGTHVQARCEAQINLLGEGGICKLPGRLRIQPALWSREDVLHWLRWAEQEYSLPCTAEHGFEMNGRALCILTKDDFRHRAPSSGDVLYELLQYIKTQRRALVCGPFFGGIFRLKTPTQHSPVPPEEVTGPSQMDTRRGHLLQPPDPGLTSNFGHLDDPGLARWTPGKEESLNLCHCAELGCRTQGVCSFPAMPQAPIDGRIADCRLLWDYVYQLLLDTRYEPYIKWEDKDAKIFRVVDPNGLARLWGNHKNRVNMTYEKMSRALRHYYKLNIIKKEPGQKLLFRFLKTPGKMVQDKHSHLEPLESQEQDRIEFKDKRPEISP
Summary of the method: as §1

[16] = biological target: T12, ETV3 (Homo sapiens, UniProt P41162-2 1-143)
T12 sequence: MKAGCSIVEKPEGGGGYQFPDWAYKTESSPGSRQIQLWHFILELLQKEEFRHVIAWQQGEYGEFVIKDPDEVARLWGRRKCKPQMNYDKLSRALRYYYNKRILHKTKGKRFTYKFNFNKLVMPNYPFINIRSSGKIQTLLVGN
Summary of the method: as §1

[17] = biological target: ETV6 (Homo sapiens, UniProt P41212 1-452)
Summary of the method: as §1

ELF4, sequence (Q99607 whole entry): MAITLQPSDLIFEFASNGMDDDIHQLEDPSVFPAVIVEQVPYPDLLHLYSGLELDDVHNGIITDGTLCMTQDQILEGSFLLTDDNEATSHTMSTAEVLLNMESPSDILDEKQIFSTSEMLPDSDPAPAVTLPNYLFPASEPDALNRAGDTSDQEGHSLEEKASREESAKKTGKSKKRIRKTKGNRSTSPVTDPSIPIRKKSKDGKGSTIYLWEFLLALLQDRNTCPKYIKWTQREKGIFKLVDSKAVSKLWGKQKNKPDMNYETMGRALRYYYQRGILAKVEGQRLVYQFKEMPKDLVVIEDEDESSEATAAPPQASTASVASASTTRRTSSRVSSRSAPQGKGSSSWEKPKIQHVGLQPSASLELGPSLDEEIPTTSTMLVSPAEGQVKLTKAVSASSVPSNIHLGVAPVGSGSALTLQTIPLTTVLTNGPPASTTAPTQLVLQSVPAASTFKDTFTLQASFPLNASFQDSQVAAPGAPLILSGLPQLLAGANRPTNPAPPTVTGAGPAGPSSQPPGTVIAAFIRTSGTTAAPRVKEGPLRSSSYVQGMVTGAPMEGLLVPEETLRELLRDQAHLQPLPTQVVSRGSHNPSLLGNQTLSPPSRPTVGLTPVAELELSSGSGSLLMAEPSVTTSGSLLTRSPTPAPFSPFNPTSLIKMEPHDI
ELF1, sequence (P32519 whole entry): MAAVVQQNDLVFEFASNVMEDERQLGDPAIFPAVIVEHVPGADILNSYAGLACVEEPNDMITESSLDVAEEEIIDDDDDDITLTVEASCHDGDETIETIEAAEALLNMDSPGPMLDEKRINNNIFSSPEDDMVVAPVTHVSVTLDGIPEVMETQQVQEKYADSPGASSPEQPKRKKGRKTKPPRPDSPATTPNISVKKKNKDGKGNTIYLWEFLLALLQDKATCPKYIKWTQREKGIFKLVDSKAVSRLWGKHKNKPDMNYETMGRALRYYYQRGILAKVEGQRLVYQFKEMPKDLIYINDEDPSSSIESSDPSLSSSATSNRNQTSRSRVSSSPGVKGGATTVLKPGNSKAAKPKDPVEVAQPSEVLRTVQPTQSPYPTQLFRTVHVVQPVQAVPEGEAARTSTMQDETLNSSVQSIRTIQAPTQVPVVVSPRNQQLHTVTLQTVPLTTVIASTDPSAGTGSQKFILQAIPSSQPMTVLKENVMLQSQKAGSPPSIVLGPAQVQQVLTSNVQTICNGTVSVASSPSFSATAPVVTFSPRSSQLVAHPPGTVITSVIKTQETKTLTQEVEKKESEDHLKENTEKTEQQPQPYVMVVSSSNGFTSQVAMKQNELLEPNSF
ETV5, sequence (P41161 whole entry): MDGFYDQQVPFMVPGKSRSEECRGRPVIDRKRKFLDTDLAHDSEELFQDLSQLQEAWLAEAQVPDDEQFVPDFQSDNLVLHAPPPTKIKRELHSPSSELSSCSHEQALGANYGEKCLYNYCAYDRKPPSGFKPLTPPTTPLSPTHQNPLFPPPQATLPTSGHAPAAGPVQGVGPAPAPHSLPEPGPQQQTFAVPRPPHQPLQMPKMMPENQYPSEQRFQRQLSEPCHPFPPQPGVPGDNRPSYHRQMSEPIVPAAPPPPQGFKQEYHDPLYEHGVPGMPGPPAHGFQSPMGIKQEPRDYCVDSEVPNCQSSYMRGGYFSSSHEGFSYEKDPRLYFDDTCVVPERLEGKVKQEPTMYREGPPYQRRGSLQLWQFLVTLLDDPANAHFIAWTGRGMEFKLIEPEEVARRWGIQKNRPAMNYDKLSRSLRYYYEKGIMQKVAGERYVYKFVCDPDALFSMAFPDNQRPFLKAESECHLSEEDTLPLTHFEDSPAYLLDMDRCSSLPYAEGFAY
SPIB, sequence (Q01892 whole entry): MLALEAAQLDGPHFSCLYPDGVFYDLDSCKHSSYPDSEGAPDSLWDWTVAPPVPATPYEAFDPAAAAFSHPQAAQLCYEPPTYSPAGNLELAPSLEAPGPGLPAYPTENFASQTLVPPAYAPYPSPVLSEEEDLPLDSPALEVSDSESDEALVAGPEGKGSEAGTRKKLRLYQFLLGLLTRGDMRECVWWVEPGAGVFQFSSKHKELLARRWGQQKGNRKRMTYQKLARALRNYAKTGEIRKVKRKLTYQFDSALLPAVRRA
ETV6, sequence (P41212 whole entry): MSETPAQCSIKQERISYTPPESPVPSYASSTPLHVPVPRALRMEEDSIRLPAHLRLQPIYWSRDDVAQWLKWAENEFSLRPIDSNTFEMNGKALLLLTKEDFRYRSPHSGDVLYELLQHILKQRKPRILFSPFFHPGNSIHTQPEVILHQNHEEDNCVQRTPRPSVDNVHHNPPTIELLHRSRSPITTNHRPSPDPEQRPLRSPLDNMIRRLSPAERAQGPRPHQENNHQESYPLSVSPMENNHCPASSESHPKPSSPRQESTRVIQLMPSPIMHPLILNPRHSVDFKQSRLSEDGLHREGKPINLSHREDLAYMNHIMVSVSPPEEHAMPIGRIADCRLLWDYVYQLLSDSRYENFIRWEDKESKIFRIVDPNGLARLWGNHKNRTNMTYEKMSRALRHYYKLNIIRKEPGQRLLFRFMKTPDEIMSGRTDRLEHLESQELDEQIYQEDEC

CCGCAG
binding signal [1]: 1.09 fold enrichment (6-mer frequency, TF over GST control) | binding signal [2]: 1.13 fold enrichment (6-mer frequency, TF over GST control) | binding signal [3]: 1.06 fold enrichment (6-mer frequency, TF over GST control) | binding signal [4]: 1.01 fold enrichment (6-mer frequency, TF over GST control) | binding signal [5]: 1.21 fold enrichment (6-mer frequency, TF over GST control) | binding signal [6]: 1.08 fold enrichment (6-mer frequency, TF over GST control) | binding signal [7]: 1.12 fold enrichment (6-mer frequency, TF over GST control) | binding signal [8]: 1.07 fold enrichment (6-mer frequency, TF over GST control) | binding signal [9]: 1.22 fold enrichment (6-mer frequency, TF over GST control) | binding signal [10]: 1.19 fold enrichment (6-mer frequency, TF over GST control) | binding signal [11]: 1.12 fold enrichment (6-mer frequency, TF over GST control) | binding signal [12]: 1.02 fold enrichment (6-mer frequency, TF over GST control) | binding signal [13]: 1.06 fold enrichment (6-mer frequency, TF over GST control) | binding signal [14]: 1.07 fold enrichment (6-mer frequency, TF over GST control) | binding signal [15]: 1.12 fold enrichment (6-mer frequency, TF over GST control) | binding signal [16]: 1.07 fold enrichment (6-mer frequency, TF over GST control) | binding signal [17]: 1 fold enrichment (6-mer frequency, TF over GST control)
